From PubChem BioAssay
IDE exosite inh: displaces the probe from the exo-site of human IDE | P14735 | purified IDE, FL-6b probe fluorescence polarization; hits give low values | z-score at 20 µM | 6.3% of 17,000 active;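 active = z-score of -3 or lower, meaning strong loss of probe binding signal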;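 note: His-tagged human IDE residues 42-1019 made in E. coli with 30 nM FL-6b probe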
Target sequence (P14735 42-1019 limits assumed): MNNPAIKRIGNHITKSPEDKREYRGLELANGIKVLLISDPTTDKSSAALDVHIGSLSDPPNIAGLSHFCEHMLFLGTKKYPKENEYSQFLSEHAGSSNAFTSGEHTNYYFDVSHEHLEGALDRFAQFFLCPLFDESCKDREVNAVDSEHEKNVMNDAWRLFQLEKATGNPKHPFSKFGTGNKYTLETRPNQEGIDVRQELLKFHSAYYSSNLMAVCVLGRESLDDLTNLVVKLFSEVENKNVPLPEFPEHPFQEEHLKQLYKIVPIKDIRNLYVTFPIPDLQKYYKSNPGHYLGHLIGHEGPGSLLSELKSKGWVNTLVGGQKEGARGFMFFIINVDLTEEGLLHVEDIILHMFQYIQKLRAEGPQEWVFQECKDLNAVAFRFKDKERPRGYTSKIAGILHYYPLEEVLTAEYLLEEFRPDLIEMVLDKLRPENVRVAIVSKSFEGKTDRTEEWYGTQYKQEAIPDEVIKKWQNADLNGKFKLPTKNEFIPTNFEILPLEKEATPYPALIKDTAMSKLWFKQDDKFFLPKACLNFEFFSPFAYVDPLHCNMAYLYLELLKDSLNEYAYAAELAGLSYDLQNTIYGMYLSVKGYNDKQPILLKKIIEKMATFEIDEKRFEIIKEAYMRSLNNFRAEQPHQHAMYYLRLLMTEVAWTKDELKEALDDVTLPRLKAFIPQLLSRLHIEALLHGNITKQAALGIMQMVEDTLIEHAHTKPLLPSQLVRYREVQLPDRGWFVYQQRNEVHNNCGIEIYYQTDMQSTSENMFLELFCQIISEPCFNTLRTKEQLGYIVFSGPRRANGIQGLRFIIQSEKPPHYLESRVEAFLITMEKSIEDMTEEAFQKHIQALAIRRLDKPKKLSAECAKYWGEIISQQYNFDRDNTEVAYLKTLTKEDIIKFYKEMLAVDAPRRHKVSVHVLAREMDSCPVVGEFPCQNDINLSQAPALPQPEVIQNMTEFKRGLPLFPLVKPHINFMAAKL
Active calls of the source: *. This excerpt belongs to a sample that is enriched for hits.

SMILES | IDE exosite inh
Cc1ccccc1-c1ccc([C@@H]2[C@H]3CN(C(=O)Cc4ccccn4)CC(=O)N3[C@H]2CO)cc1 | -18*
CCC(=O)N1CCCCN2[C@H](CO)[C@@H](c3ccc(-c4ccc(F)cc4)cc3)[C@@H]2C1 | 3.2
CCC(=O)N1CCCCN2[C@@H](CO)[C@@H](c3ccc(C#Cc4ccccc4)cc3)[C@@H]2C1 | -7.7*
COc1ccccc1NC(=O)N1CC(=O)N2[C@H](C1)[C@H](c1ccc(C#CCC(C)C)cc1)[C@@H]2CO | 1.8
O=C(CN1CCOCC1)N1CCCCN2[C@H](CO)[C@@H](c3ccc(-c4ccccc4)cc3)[C@@H]2C1 | 2.5
O=C(c1ccncc1)N1CC(=O)N2[C@H](C1)[C@H](c1ccc(-c3ccccc3F)cc1)[C@@H]2CO | -0.15
OC[C@@H]1[C@@H](c2ccc(C#Cc3cccnc3)cc2)[C@@H]2CN(Cc3ccccc3F)CCCCN12 | -0.035
COc1ccc(C[C@H]2CCn3nncc3COC[C@H](CC(C)C)NC2=O)cc1 | -1.5
NCC[C@H]1CC[C@@H](NS(=O)(=O)c2ccc(Cl)cc2)[C@H](CO)O1 | 0.82
CCCC#Cc1ccc([C@@H]2[C@H](CO)N3C(=O)CN(S(=O)(=O)c4ccccc4C)C[C@@H]23)cc1 | -2.3
O=C(Nc1ccc(F)cc1)N1CC(=O)N2[C@H](CO)[C@H](c3ccc(C4=CCCC4)cc3)[C@H]2C1 | 0.43
O=C(NC1CCC1)[C@H]1[C@H](CO)[C@H]2Cn3c(ccc(-c4ccncc4)c3=O)[C@@H]1N2Cc1cocn1 | 2.2
COCC#Cc1ccc([C@@H]2[C@H]3CN(C(=O)NC4CCCC4)CCCCN3[C@H]2CO)cc1 | 1.3
COc1cccc(C#Cc2ccc([C@H]3[C@@H](CO)N4C(=O)CN(C(C)=O)C[C@H]34)cc2)c1 | -7.9*
COc1ccccc1-c1ccc([C@@H]2[C@@H](CO)N3CCCCN(C(=O)c4ccncc4)C[C@H]23)cc1 | -0.66
N#C[C@H]1[C@@H](c2ccccc2-c2ccccc2F)[C@H](CO)N1C(=O)C1CCC1 | 1.4
Cc1cccc(-c2ccc([C@H]3[C@@H](CO)N4CCCCN(C(=O)c5ccncc5)C[C@@H]34)cc2)c1 | -1.7
Cc1cccc(-c2ccc([C@@H]3[C@H](CO)N4CCCCN(S(=O)(=O)c5cn(C)cn5)C[C@@H]34)cc2)c1 | -20*
C/C=C/c1ccc([C@@H]2[C@H]3CN(Cc4ccc(C)cc4)CC(=O)N3[C@H]2CO)cc1 | 2
C/C=C/c1ccc([C@H]2[C@H]3CN(C(=O)c4ccncc4)CC(=O)N3[C@H]2CO)cc1 | 0.6
Cc1cc(C(=O)Nc2ccc3c(c2)C(=O)N(C)[C@@H]2CC[C@@H](CC(=O)NCc4ccc(-c5ccccc5)cc4)O[C@H]2CO3)no1 | -0.44
CCC(=O)N(C)C[C@@H]1[C@@H](c2ccc(C3=CCCCC3)cc2)[C@H](CO)N1C(C)=O | 3.6
CC(C)(O)C#Cc1ccc([C@@H]2[C@@H](CO)N3CCCCN(C(=O)c4ccncc4)C[C@H]23)cc1 | 3.3
Cn1cnc(S(=O)(=O)N2CCCCN3[C@H](CO)[C@H](c4ccc(-c5ccccc5)cc4)[C@H]3C2)c1 | -0.56
CCC(=O)N1CC(=O)N2[C@H](CO)[C@H](c3ccc(C#Cc4cccc(OC)c4)cc3)[C@H]2C1 | -9.8*
SMILES | IDE exosite inh
COc1ccccc1NC(=O)N1CC(=O)N2[C@H](CO)[C@@H](c3ccc(-c4ccccc4)cc3)[C@H]2C1 | -0.5
CS(=O)(=O)N1CCCCN2[C@H](CO)[C@@H](c3ccc(Br)cc3)[C@H]2C1 | 2.4
O=C(C1CCOCC1)N1CC(=O)N2[C@H](CO)[C@@H](c3ccc(-c4cccnc4)cc3)[C@@H]2C1 | -0.96
COc1ccccc1C#Cc1ccc([C@@H]2[C@H]3CN(C(=O)C4CCC4)CCCCN3[C@H]2CO)cc1 | -6.8*
COc1ccc(-c2ccc([C@H]3[C@H]4CN(C(=O)C5CCC5)CC(=O)N4[C@H]3CO)cc2)cc1 | -0.16
Cc1ccccc1-c1ccc([C@H]2[C@@H](CO)N3CCCCN(C(=O)Nc4ccc(F)cc4)C[C@@H]23)cc1 | -1.6
COc1ccc(C#Cc2ccc([C@@H]3[C@@H](CO)N4CCCCN(C(=O)Nc5ccccc5F)C[C@@H]34)cc2)cc1 | 0.14
COc1ccccc1-c1ccc([C@@H]2[C@H](CO)N3CCCCN(C(=O)NC4CCCC4)C[C@@H]23)cc1 | -16*
C/C=C/c1ccc([C@H]2[C@@H](CO)N3CCCCN(C(=O)Nc4ccccc4F)C[C@@H]23)cc1 | -0.84
COc1ccc(-c2ccc(C3[C@@H]4CN(S(=O)(=O)c5ccccc5C)C[C@H]3N4)cc2)cc1 (stereo not given in full) | -0.84
COc1ccc(NC(=O)Nc2ccc3c(c2)[C@@H]2C[C@@H](CC(=O)NCC(F)(F)F)O[C@@H](CO)[C@@H]2O3)cc1 | 0.12
CO[C@H]1CC[C@H]2CCN(C)C(=O)CCCN(C)C(=O)c3cc(C#N)ccc3OC[C@H]1O2 | 0.19
O=C(c1cccnc1)N1CC(=O)N2[C@H](C1)[C@@H](c1ccc(-c3ccc(F)cc3)cc1)[C@@H]2CO | -1.9
COc1cccc(C#Cc2ccc([C@@H]3[C@@H](C#N)N(C(=O)C4CC4)[C@H]3CO)cc2)c1 | 2.4
CC(C)C#Cc1ccc([C@H]2[C@@H](CO)N3C(=O)CN(C(=O)NC4CCCC4)C[C@@H]23)cc1 | 0.77
O=C(CC1CC1)N1CC(=O)N2[C@H](C1)[C@H](c1ccc(C#Cc3ccc(F)cc3)cc1)[C@@H]2CO | -1.7
CC(=O)N1CCCCN2[C@@H](CO)[C@H](c3ccc(-c4ccccc4)cc3)[C@@H]2C1 | -0.87
COc1cccc(-c2ccc([C@@H]3[C@@H](CO)N4C(=O)CN(C(=O)c5ccncc5)C[C@@H]34)cc2)c1 | -2.8
O=C(C[C@H]1CC[C@H]2[C@@H](COC[C@H](O)CN2Cc2cc(F)cc(F)c2)O1)Nc1nccs1 | -2.7
O=C(C1CCOCC1)N1C[C@@H]2N[C@H](C1)C2c1ccc(-c2cccc(F)c2)cc1 (stereo not given in full) | 4.2
CN(C)CC(=O)N1CCCCN2[C@H](CO)[C@H](c3ccc(/C=C/c4ccccc4)cc3)[C@@H]2C1 | -7.7*
Cc1ccc(S(=O)(=O)N2CC[C@@H]3[C@@H](CO)Nc4ccc(-c5cccc(C(=O)N(C)C)c5)cc4[C@@H]32)cc1 | 0.65
COc1cccc(C#Cc2ccc([C@@H]3[C@@H](CO)N(C(=O)C4CCCCC4)[C@H]3C#N)cc2)c1 | 4.7
CCN1[C@@H]2Cn3c(ccc(-c4ccccc4OC)c3=O)[C@H]1[C@@H](C(=O)NCc1ccccn1)[C@@H]2CO | 0.42
C/C=C/c1ccc([C@@H]2[C@H](CO)N[C@H]2CNC(=O)c2ccccc2F)cc1 | -0.092
SMILES | IDE exosite inh
COc1cccc(NC(=O)N2CC(=O)N3[C@H](CO)[C@@H](c4ccc(C5=CCCC5)cc4)[C@H]3C2)c1 | 2.9
CCC(=O)N1CCCCN2[C@H](CO)[C@@H](c3ccc(/C=C/c4ccccc4)cc3)[C@H]2C1 | -2.6
O=C(Nc1ccccc1F)N1CCCCN2[C@H](CO)[C@@H](c3ccc(C#Cc4ccccc4)cc3)[C@@H]2C1 | -0.69
O=C(CN1CCOCC1)N1CCCCN2[C@H](CO)[C@H](c3ccc(Br)cc3)[C@@H]2C1 | -0.21
COc1cccc(-c2ccc([C@H]3[C@@H](CO)N4C(=O)CN(C(=O)c5ccncc5)C[C@H]34)cc2)c1 | -8*
Cc1ccccc1-c1ccc([C@H]2[C@H](CO)N3CCCCN(C(=O)c4cccnc4)C[C@@H]23)cc1 | -3.9*
O=C(C1CCCC1)N1CC(=O)N2[C@H](CO)[C@@H](c3ccc(-c4ccccc4F)cc3)[C@H]2C1 | 2.8
CC(=O)N1CCCCN2[C@@H](CO)[C@@H](c3ccc(-c4ccc(C)cc4)cc3)[C@@H]2C1 | 1.1
C/C=C/c1ccc([C@@H]2[C@H](CO)N(C(=O)c3ccccc3)C23CN(C(C)=O)C3)cc1 | 1.1
O=C(NC1CCCC1)N1CCCCN2[C@H](C1)[C@H](c1ccc(/C=C/c3ccccc3)cc1)[C@@H]2CO | -13*
O=C(C[C@H]1C[C@@H]2c3cc(NC(=O)c4ccc5c(c4)OCO5)ccc3O[C@@H]2[C@H](CO)O1)NCCN1CCCCC1 | -1.1
